# Source: PubChem BioAssay
# Hits are enriched below; roughly 19% of the tested compounds scored in any of these assays.
# HepG2 viability = counter-screen for TGF-b inhibitors: cytotoxicity in HepG2 cells | HepG2 CAGA-GFP viability, ATP luminescence, 18 h | actives 0.76% (n = 410,000) | Potency, µM (series often up to 46.1 µM), for the others: at the highest dose activity change, negative = cytotoxicity, most hits filed as cytotoxic; also: potency is read from the fitted curve at half-maximal effect
#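 CellTiter-Glo luminescence gave cytotoxicity after 18 hours at 37 degrees C. The cells were HepG2 CAGA-GFP in 1% FBS DMEM, stimulated with 500 pg/mL TGF-beta after compound addition. %Activity was normalised to no-cell wells (complete cell-killing) and DMSO (no toxicity), and curves were fitted and classified.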
# DT40 TDP1 no CPT = qHTS for Inhibitors of human tyrosyl-DNA phosphodiesterase 1 (TDP1): qHTS in cells in absence of CPT | DT40 Tdp1-/- hTDP1 cells, no CPT, ATP luminescence, 48 h | Potency, µM (doses to about 46.2 µM), inactives show at the highest dose activity change, negative = growth inhibition, hits mostly inhibitors | actives 15% (n = 420,000) | AID 686978, 2013; also: potency is read from the fitted curve at half-maximal effect; % is scaled to controls: 0 for no effect and ±100 for the full control effect; nearly all actives have a fitted effect of over 55% in size
#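 Chicken DT40 Tdp1-/- cells complemented with human TDP1, screened without camptothecin (DMSO vehicle only), 400 cells/well. Compounds pin-transferred, cells incubated at 37 °C for at least 48 hr. Growth read as ATP-dependent luminescence (CellTiter-Glo, 30 min at RT).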
# TDP1 inh = blocks human tyrosyl-DNA phosphodiesterase 1 | Q9NUW8 | recombinant TDP1, AlphaScreen DNA substrate cleavage | Potency, µM (series often up to 130 µM), without a hit: top-dose activity change, negative = inhibition, usual class: inhibitors | actives 0.28% (n = 350,000); also: potency is read from the fitted curve at half-maximal effect; % is scaled to controls: 0 for no effect and ±100 for the full control effect; nearly all actives have a fitted effect of over 40% in size
# Target sequence (Q9NUW8 whole entry, looked up): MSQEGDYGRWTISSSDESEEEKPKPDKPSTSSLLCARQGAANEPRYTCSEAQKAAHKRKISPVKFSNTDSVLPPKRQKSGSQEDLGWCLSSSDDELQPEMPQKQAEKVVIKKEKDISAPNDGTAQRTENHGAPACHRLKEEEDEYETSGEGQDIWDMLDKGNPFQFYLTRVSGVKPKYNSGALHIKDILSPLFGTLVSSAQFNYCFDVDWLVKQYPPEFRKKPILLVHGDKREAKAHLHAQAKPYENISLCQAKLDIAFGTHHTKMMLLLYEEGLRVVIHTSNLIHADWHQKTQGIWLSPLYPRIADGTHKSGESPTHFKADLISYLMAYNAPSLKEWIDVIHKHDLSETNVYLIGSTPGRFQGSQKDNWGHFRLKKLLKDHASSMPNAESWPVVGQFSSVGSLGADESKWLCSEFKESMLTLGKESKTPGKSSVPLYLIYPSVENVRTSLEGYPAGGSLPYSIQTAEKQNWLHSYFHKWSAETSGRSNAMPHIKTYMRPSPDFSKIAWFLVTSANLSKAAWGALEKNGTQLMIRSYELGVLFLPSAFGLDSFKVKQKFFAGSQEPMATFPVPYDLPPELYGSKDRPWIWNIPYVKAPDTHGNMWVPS
#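 Compounds were preincubated with Tdp1 (1 nM final) for 15 min at room temperature before substrate (15 nM final) started a 5 min reaction; beads (10 ug/ml final) were then added for 10 min before AlphaScreen detection.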
# DT40 TDP1 CPT = DT40-hTDP1 cell growth loss with CPT; chicken DT40 Tdp1-/-;hTDP1 cells + 20 nM CPT, ATP luminescence, 48 h; Potency, µM (doses to about 46.2 µM), without a hit: top-dose activity change, negative = growth inhibition, usual class: inhibitors; AID 686979; actives 12% (n = 420,000); also: potency is read from the fitted curve at half-maximal effect; % is scaled to controls: 0 for no effect and ±100 for the full control effect; nearly all actives have a fitted effect of over 55% in size
#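 Chicken DT40 Tdp1-/- cells stably complemented with human TDP1 were seeded at 400 cells/well in medium containing 20 nM camptothecin, exposed to pin-transferred compounds, and grown at 37 °C for at least 48 hr. Viability was read as ATP luminescence.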
# IL1B secr inh = inhibitors of inflammasome signaling (IL-1 beta secretion). AID 743279. activity change, % at 57.5 µM. actives 4.7% (n = 360,000). THP-1 LPS/ATP IL-1B secretion, AlphaLISA, 16 h; hits give low values; in the data active = activity change below about -50%; inconclusive = mostly about -30% to -49%; also: % is scaled to controls: 0 for no effect and ±100 for the full control effect
#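 THP-1 cells pretreated 1 hr with compounds (up to 57.5 uM final), then stimulated with LPS (250 ng/mL final) plus ATP (1.25 mM final); secreted IL-1B measured by AlphaLISA after 16 hr, decreased signal indicating inhibition.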
# TGFb SMAD3 inh = inhibitors of TGF-b signaling; HepG2 CAGA-GFP TGF-b/SMAD3 reporter, GFP fluorescence, 18 h; TGF-beta stimulated, 500 pg/mL final; Potency, µM (doses to about 46.1 µM), without a hit: at the top dose activity, negative = inhibition, usual class: inhibitors; actives 1.2% (n = 410,000); AID 588855; also: potency is read from the fitted curve at half-maximal effect; % is scaled to controls: 0 for no effect and ±100 for the full control effect; nearly all actives have a fitted effect of over 65% in size
#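 Per well, imaged GFP fluorescence of HEPG2 CAGA-GFP cells gives the signal; cells get compound, then TGF-beta (500 pg/mL final), 18 h at 37 degrees C; %Activity versus -TGF-beta and +DMSO controls.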
# The depositor's hits bear a star; ? = inconclusive; nt = no result shown; [ ] = another dose, or the depositor's remark. Unless noted, calls follow the shape of the dose curve; as a rule, active = well fitted curve in the direction sought with a large enough effect; inconclusive = small, poorly fitted or top-dose-only effect, or another doubt; inactive = no such curve, though single readings can be large; an effect the other way counts as inactive or inconclusive.
SMILES,HepG2 viability,DT40 TDP1 no CPT,TDP1 inh,DT40 TDP1 CPT,IL1B secr inh,TGFb SMAD3 inh
Cc1ccc(CCNC(=O)c2ccc3c(c2)c(C)c(C)n3Cc2ccccc2)cc1,-30.8%,?,10.5%,16.4µM*,nt,0.0%
O=c1[nH]cc(S(=O)(=O)N2CCCc3ccccc32)c(=O)[nH]1,-2.3%,19.8%,-3.4%,7.0%,9.0,-16.1%
CCC(C)NC(=O)CSc1nc2c(sc3ccccc32)c(=O)n1CCc1ccc(OC)c(OC)c1 (centres undefined),-1.3%,-21.8%,6.4%,1.8%,nt,-4.5%
Cc1ccc(OCC(=O)OC2=C(C(=O)c3ccccc3)N(C)S(=O)(=O)c3ccccc32)cc1,5.5%,4.11µM*,5.3%,?,nt,-3.1%
O=C(NCCc1cccs1)C1CC(c2cccc([N+](=O)[O-])c2)=NO1 (centres undefined),8.0%,-2.3%,5.9%,-4.0%,8.6,16.6%
COc1cccc(-c2noc(COc3cccc(C)c3C)n2)c1,-19.3%,-14.1%,-12.3%,-1.6%,nt,-12.0%
CC(=O)O[C@@H](C)C#C[Si](C)(C)c1ccccc1,nt,nt,5.0%,nt,nt,nt
Cc1cc(CNC(=O)c2cnn(-c3nccc(-c4cc(C)sc4C)n3)c2C2CC2)on1,nt,?,nt,16.4µM*,nt,nt
CC(=O)N(C(C)=O)N1C(=O)/C(=C/c2ccc(Cl)cc2)SC1=S,-35.8%,?,8.4%,?,0.0,15.8µM*
CC#CCN1c2ccccc2[C@]23C[C@@H](C(=O)OC)N(S(=O)(=O)c4ccc5c(c4)OCCN5C)C2=NC(C(=O)OC)=C(C(=O)OC)[C@H]13,nt,nt,9.2%[12.3 µM],nt,nt,nt
COc1ccccc1CC(NC(C)=O)C(=O)NC1CCN(C(=O)Nc2ccc(F)cc2)CC1 (centres undefined),-0.8%,2.5%,nt,-18.5%,8.8,13.8%
O=C(Cc1nc2ccccc2[nH]1)c1cccc([N+](=O)[O-])c1,-41.1%,3.66µM*,8.2%,2.91µM*,0.0,?
Cc1nc(NC(=O)c2ccccc2)sc1-c1cc(C(=O)NCCO)nn1Cc1ccccc1,nt,-16.2%,nt,21.8%,?,nt
COc1ccc(NC(=O)Nc2nc(C(N)CC(C)C)cs2)cc1 (centres undefined),-44.6%,16.4µM*,nt,?,?,?
COc1ccc(/C=N/NC(=O)c2cc(C(C)(C)C)[nH]n2)cc1COc1ccc(F)cc1F,-24.4%,23.1µM*,6.9%,?,-77.0*,?
COc1ccc([C@H]2C[C@H](n3cc(C4CC4)nn3)[C@@H](O)CN2CC2CCCCC2)cc1,-113.8%,16.4µM*,nt,?,-4.9,?
COC(=O)C(CCSC)NC(=O)c1c(C)oc2ncn(CC(C)C)c(=O)c12 (centres undefined),2.6%,13µM*,3.2%,-25.5%,nt,-0.6%
COc1ccc(S(=O)(=O)Nc2cccc3c2O[C@H](CN(C)Cc2ccc(Cl)c(Cl)c2)[C@@H](C)CN([C@H](C)CO)C3=O)cc1,-5.0%,18.4µM*,0.7%,20.6µM*,-56.3*,?
COc1ccc(C(C)(O)c2nc(-c3ccc(OC)nc3)cs2)cc1 (centres undefined),-20.7%,?,nt,?,93.6,-1.8%
O=C(Nc1nc(-c2ccccc2)cs1)C1COc2ccccc2O1 (centres undefined),-2.5%,?,4.7%,-5.3%,-4.6,-20.7%
CN1C2CCC1/C(=C\c1ccc(F)cc1)C(=O)/C2=C/c1ccc(F)cc1,-55.5%,16.4µM*,0.0%,20.6µM*,-86.9*,-8.0%
